From PubChem BioAssay (NCATS)
Results filed as inconclusive are left out. Where a call stands in place of a potency, no number is given. Calls of active or inactive are those of the source. The call rests on the fitted dose curve; in most records, active means well fitted cell-killing curve with a large enough effect; inconclusive means small, poorly fitted or top-dose-only effect, or effect the other way; inactive means no such curve, though single readings can be large or run the other way.
Potency means the concentration at half of the fitted maximal effect.

Test: Quantitative High-Throughput drug screen in 47 multiple myeloma cell lines against the NCATS MIPE library collection: KHM11_PLB cell viability assay (AID 1918962); further: nearly all actives have a fitted effect of over 35% in size
Settings: KHM11 myeloma cell viability, CellTiter-Glo ATP luminescence, 48 h; series mostly up to 45.8 µM
From the text: PI: Beverly A. Mock Ph.D.
Laboratory of Cancer Biology and Genetics,
Center for Cancer Research, National Cancer Institute,
National Institute of Health, Bethesda, Maryland
Drug resistance and disease progression are common in multiple myeloma (MM) patients, underscoring the need for new therapeutic combinations. […] We hypothesized that effective combinations would reduce MYC expression and enhance p16 activity. […] These preclinical data identify potentially useful drug combinations for evaluation in drug-resistant MM and reveal potential mechanisms of combined drug sensitivity.
Described herein is the primary MIPE qHTS used to cherrypick compounds. Validated compounds were then further tested for potential synergistic activiy.
[1] Peat TJ, Gaikwad SM, Dubois W, Gyabaah-Kessie N, Zhang S, Gorjifard S, Phyo Z, Andres M, Hughitt VK, Simpson RM, Miller MA, Girvin AT, Taylor A, Williams D, D'Antonio N, Zhang Y, Rajagopalan A, Flietner E, Wilson K, Zhang X, Shinn P, Klumpp-Thomas C, McKnight C, Itkin Z, Chen L, Kazandijian D, Zhang J, Michalowski AM, Simmons JK, Keats J, Thomas CJ, Mock BA. Drug combinations identified by high-throughput screening promote cell cycle transition and upregulate Smad pathways in myeloma. Cancer Lett. 2023 Aug 1;568:216284. doi: 10.1016/j.canlet.2023.216284. Epub 2023 Jun 24. PMID: 37356470; PMCID: PMC10408729.
SEQUENCE No. (e.g., 1, 2, 3, etc.); […] (e.g., Cells, Incubation, Reagent, etc.); VALUE and DESCRIPTION.
1; Cells; 5 uL; white, solid bottom 1536-well Greiner assay plate.
2; Compounds; 23 nL; Kalypsis pin tool (Wako USA) equipped with a 1536-well pin head to transfer to the assay plates.
3; Incubation; 48 hours; 37C incubation.
4; Reagent;5uL; CellTiter Glo (Promega).
5; Detector; 425V; Luminescence; Viewlux PerkinElmer.
NOTES (numbers refer to Sequence numbers above)
1. The cell-based screening methods employed in this study were like those previously published. Briefly, the corresponding myeloma cell lines were screened in 1,536-well plates with 500 cells, 5-uL per well for inhibition of cell viability (assessed by measuring ATP levels with CellTiterGlo).
2. NCATS MIPE 4.0 library of approved and investigational drugs were added using the Kalypsis pin tool. Wells treated with DMSO only for 100% viability and media only wells for 0% viability were used as controls.
3. The assay plates were covered and incubated for 48 hours in a 37C, 5% CO2 incubator with controlled humidity.
4. After 48 hours, CellTilter-GloTM luminescent substrate mix (Promega) reagent was added to the assay plate and plates we incubated for 5 min at room temperature.
5. Signal was measured as median relative luminescence units on a ViewLux (PerkinElmer) multiplate reader.
[1] Heske CM, Davis MI, Baumgart JT, Wilson K, Gormally MV, Chen L, Zhang X, Ceribelli M, Duveau DY, Guha R, Ferrer M, Arnaldez FI, Ji J, Tran HL, Zhang Y, Mendoza A, Helman LJ, Thomas CJ. Matrix Screen Identifies Synergistic Combination of PARP Inhibitors and Nicotinamide Phosphoribosyltransferase (NAMPT) Inhibitors in Ewing Sarcoma. Clin Cancer Res. 2017 Dec 1;23(23):7301-7311. doi: 10.1158/1078-0432.CCR-17-1121. Epub 2017 Sep 12. PMID: 28899971; PMCID: PMC6636827.
In the case of `NC(=O)OCC(COC(N)=O)c1ccccc1`, the Potency is reported as “inactive”.
In the case of `CN1C2CCC1CC(OC(=O)C(CO)c1ccccc1)C2` (stereo not given), the Potency is reported as “inactive”.
With `CN(C)CCC=C1c2ccccc2C=Cc2ccccc21` the Potency was “inactive”.
With `CNCCCC12CCC(c3ccccc31)c1ccccc12` the Potency was 26.4 µM (active).
With `CS(=O)(=O)CCNCc1ccc(-c2ccc3ncnc(Nc4ccc(OCc5cccc(F)c5)c(Cl)c4)c3c2)o1` the Potency was 4.69 µM (active).
With `COc1cc2nc(N(C)CCCNC(=O)C3CCCO3)nc(N)c2cc1OC` (stereo not given) the Potency was “inactive”.
With `CN(C)CCCN1c2ccccc2CCc2ccc(Cl)cc21` the Potency was 3.32 µM (active).
For `O=C(c1ccc(F)cc1)C1CCN(CCn2c(=O)[nH]c3ccccc3c2=O)CC1`, the Potency was “inactive”.
In the case of `CC(=O)OCC(CCn1cnc2cnc(N)nc21)COC(C)=O`, the Potency is reported as “inactive”.
With `COc1ccccc1OCCNCC(O)COc1cccc2[nH]c3ccccc3c12` (stereo not given) the Potency was “inactive”.
In the case of `Cn1c(=O)c2c(ncn2C)n(C)c1=O`, the Potency is reported as “inactive”.
In the case of `Cc1ccc(-c2cc(C(F)(F)F)nn2-c2ccc(S(N)(=O)=O)cc2)cc1`, the Potency is reported as “inactive”.
In the case of `CN(C)c1nc(N(C)C)nc(N(C)C)n1`, the Potency is reported as “inactive”.
For `COc1nc(C)nc(Cl)c1NC1=NCCN1`, the Potency was “inactive”.
In the case of `CC(C)C(=O)Nc1ccc([N+](=O)[O-])c(C(F)(F)F)c1`, the Potency is reported as 6.62 µM (active).
With `Cc1ccc(C(=O)Nc2ccc(S(=O)(=O)O)c3cc(S(=O)(=O)O)cc(S(=O)(=O)O)c23)cc1NC(=O)c1cccc(NC(=O)Nc2cccc(C(=O)Nc3cc(C(=O)Nc4ccc(S(=O)(=O)O)c5cc(S(=O)(=O)O)cc(S(=O)(=O)O)c45)ccc3C)c2)c1` the Potency was “inactive”.
For `Cc1cc(C(C)(C)C)cc(C)c1CC1=NCCN1`, the Potency was “inactive”.
In the case of `Cc1ccccc1N1C(=O)c2cc(S(N)(=O)=O)c(Cl)cc2NC1C` (stereo not given), the Potency is reported as “inactive”.
For `CC[C@@]1(O)C(=O)OCc2c1cc1n(c2=O)Cc2cc3c(CN(C)C)c(O)ccc3nc2-1`, the Potency was 1.66 µM (active).
For `O=C(C1CCCCC1)N1CC(=O)N2CCc3ccccc3C2C1` (stereo not given), the Potency was “inactive”.
In the case of `NC(CO)C(=O)NNCc1ccc(O)c(O)c1O` (stereo not given), the Potency is reported as “inactive”.
With `NC(=O)NO` the Potency was 2.96 µM (active).
For `CC1(C)O[C@H]2CC(=O)OC[C@]23[C@H]2CC[C@@]4(C)[C@H](c5ccoc5)OC(=O)[C@H]5O[C@]54[C@]2(C)C(=O)C[C@@H]13`, the Potency was “inactive”.
In the case of `O=C1N(c2ccccc2)c2ccccc2C1(Cc1ccncc1)Cc1ccncc1`, the Potency is reported as “inactive”.
In the case of `CCOC(=O)C(C)(C)Oc1ccc(Cl)cc1`, the Potency is reported as “inactive”.
For `CC1(CN2CCC(n3c(=O)[nH]c4ccccc43)CC2)OCc2ccccc2-n2cccc21` (stereo not given), the Potency was “inactive”.
With `CS(=O)(=O)Nc1ccc([N+](=O)[O-])cc1Oc1ccccc1` the Potency was “inactive”.
In the case of `COc1cc2nc(N3CCN(C(=O)c4ccco4)CC3)nc(N)c2cc1OC`, the Potency is reported as 10.5 µM (active).
In the case of `CCc1cccc2c3c([nH]c12)C(CC)(CC(=O)O)OCC3` (stereo not given), the Potency is reported as “inactive”.
For `CCC1(c2ccccc2)C(=O)NCNC1=O`, the Potency was 5.26 µM (active).
In the case of `Clc1ccccc1C(c1ccccc1)(c1ccccc1)n1ccnc1`, the Potency is reported as “inactive”.
In the case of `O=c1c(-c2ccc(O)cc2)coc2cc(O)cc(O)c12`, the Potency is reported as “inactive”.
With `Cc1cc(C(C)(C)C)c(O)c(C)c1CC1=NCCN1` the Potency was “inactive”.
In the case of `CC(C(=O)O)c1cccc(C(=O)c2ccccc2)c1` (stereo not given), the Potency is reported as 18.7 µM (active).
In the case of `CCC1(C)CC(=O)NC1=O` (stereo not given), the Potency is reported as “inactive”.
With `Nc1nc2c(ncn2COC(CO)CO)c(=O)[nH]1` the Potency was 20.9 µM (active).
With `CC1COc2c(N3CCN(C)CC3)c(F)cc3c(=O)c(C(=O)O)cn1c23` (stereo not given) the Potency was “inactive”.
With `O=C(Nc1ccc([N+](=O)[O-])cc1Cl)c1cc(Cl)ccc1O` the Potency was 1.32 µM (active).
With `N[C@@H](Cc1c[nH]c2ccc(O)cc12)C(=O)O` the Potency was “inactive”.
In the case of `CN(C)C(=O)C(CCN1CCC(O)(c2ccc(Cl)cc2)CC1)(c1ccccc1)c1ccccc1`, the Potency is reported as 18.7 µM (active).
